HepG2 viability = kills HepG2 cells in TGF-b inhibitor counter-screen; HepG2 CAGA-GFP viability, ATP luminescence, 18 h; 410,000 compounds, 0.76% hits; AID 588856; Potency, µM (titrated, usually from 46.1 µM), actives largely listed as cytotoxic
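CellTiter-Glo luminescence gave cytotoxicity after 18 hours at 37 degrees C. The cells were HepG2 CAGA-GFP in 1% FBS DMEM, stimulated with 500 pg/mL TGF-beta after compound addition. %Activity was normalised to no-cell wells (complete cell-killing) and DMSO (no toxicity), and curves were fitted and classified.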
TDP1 block = inhibitors of human tyrosyl-DNA phosphodiesterase TDP1 | Q9NUW8 | recombinant TDP1, AlphaScreen DNA substrate cleavage | Potency, µM (doses to about 130 µM), hits mostly inhibitors | 350,000 compounds, 0.28% hits; further: nearly all actives have a fitted effect of over 40% in size
Target sequence (Q9NUW8 whole entry, looked up): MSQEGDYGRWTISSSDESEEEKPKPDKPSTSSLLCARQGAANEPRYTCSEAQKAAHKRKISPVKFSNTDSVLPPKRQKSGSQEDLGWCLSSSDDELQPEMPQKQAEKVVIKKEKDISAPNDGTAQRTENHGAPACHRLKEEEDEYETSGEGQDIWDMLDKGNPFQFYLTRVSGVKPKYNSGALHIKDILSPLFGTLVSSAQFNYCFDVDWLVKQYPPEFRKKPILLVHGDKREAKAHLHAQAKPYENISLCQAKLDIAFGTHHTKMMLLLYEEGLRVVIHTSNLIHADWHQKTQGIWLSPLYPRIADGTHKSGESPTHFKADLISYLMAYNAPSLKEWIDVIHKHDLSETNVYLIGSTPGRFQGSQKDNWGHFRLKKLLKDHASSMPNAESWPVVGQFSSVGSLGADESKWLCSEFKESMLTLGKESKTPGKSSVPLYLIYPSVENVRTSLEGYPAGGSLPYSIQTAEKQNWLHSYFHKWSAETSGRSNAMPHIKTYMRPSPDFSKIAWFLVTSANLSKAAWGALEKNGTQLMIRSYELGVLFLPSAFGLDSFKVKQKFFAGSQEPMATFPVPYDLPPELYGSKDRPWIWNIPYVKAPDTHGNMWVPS
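Compounds were preincubated with Tdp1 (1 nM final) for 15 min at room temperature before substrate (15 nM final) started a 5 min reaction; beads (10 ug/ml final) were then added for 10 min before AlphaScreen detection.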
TGFb inhibitor = TGF-b pathway inhibition; HepG2 CAGA-GFP TGF-b/SMAD3 reporter, GFP fluorescence, 18 h; TGF-beta stimulated, 500 pg/mL final; Potency, µM (highest dose often 46.1 µM), usual class: inhibitors; 410,000 compounds, 1.2% hits; further: nearly all actives have a fitted effect of over 65% in size
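Read-out: total well GFP (ex488/em500-530) summed from mean per-cell fluorescence. Cells: HEPG2 CAGA-GFP, 1% FBS DMEM, 18 h at 37 degrees C with 500 pg/mL final TGF-beta. Unstimulated wells served as the full-inhibition control; stimulated DMSO wells = 0%.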
TDP1 cell CPT = growth inhibition of DT40 Tdp1-/-;hTDP1 cells with camptothecin (screen for TDP1 inhibitors) | chicken DT40 Tdp1-/-;hTDP1 cells + 20 nM CPT, ATP luminescence, 48 h | Potency, µM (series often up to 46.2 µM), usual class: inhibitors | 420,000 compounds, 12% hits | AID 686979; further: nearly all actives have a fitted effect of over 55% in size
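Chicken DT40 Tdp1-/- cells complemented with human TDP1, 400 cells/well, exposed to compounds plus 20 nM camptothecin for at least 48 h at 37 C; viability read as ATP content by CellTiter-Glo luminescence.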
TDP1 cell noCPT = qHTS for Inhibitors of human tyrosyl-DNA phosphodiesterase 1 (TDP1): qHTS in cells in absence of CPT. AID 686978, 2013. Potency, µM (highest dose often 46.2 µM), hits mostly inhibitors. DT40 Tdp1-/- hTDP1 cells, no CPT, ATP luminescence, 48 h. 420,000 compounds, 15% hits; further: nearly all actives have a fitted effect of over 55% in size
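Luminescent ATP content (CellTiter-Glo) served as the growth readout. Knockout chicken DT40 cells expressing human TDP1 were exposed to compounds without camptothecin for a minimum 48 hr at 37 °C.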
IL-1B inflam inh = inflammasome signaling inhibition, IL-1 beta readout | THP-1 LPS/ATP IL-1B secretion, AlphaLISA, 16 h; active compounds read low | activity change, % at 57.5 µM | 360,000 compounds, 4.7% hits | AID 743279; in the data active means activity change below about -50%; inconclusive means mostly about -30% to -49%
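THP-1 cells pretreated 1 hr with compounds (up to 57.5 uM final), then stimulated with LPS (250 ng/mL final) plus ATP (1.25 mM final); secreted IL-1B measured by AlphaLISA after 16 hr, decreased signal indicating inhibition.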
Numbers stand for hits; – = inactive; ? = inconclusive; · = no result given; ! = not active in a repeat; [ ] = remark or other dose. Compounds with a hit are over-represented: about 19% of the library has one in this group of screens. Unless noted, the call rests on the fitted dose curve; in most records, active means well fitted curve in the direction sought with a large enough effect; inconclusive means small, poorly fitted or top-dose-only effect, or another doubt; inactive means no such curve, though single readings can be large; an effect the other way counts as inactive or inconclusive.

SMILES | HepG2 viability | TDP1 block | TGFb inhibitor | TDP1 cell CPT | TDP1 cell noCPT | IL-1B inflam inh
CC(=O)OCC(=O)[C@@H]1CC[C@H]2[C@H]3CC[C@H]4C[C@@H](O)CC[C@]4(C)[C@@H]3C(=O)C[C@@]12C | · | –[21 µM] | · | · | · | ·
COC(=O)C1=C(c2ccc(F)cc2OCc2ccccc2)C[C@@H]2CC[C@H]1N2C(=O)NC1CC1 | – | – | – | 16.4µM | ? | –
O=C1NC(=O)C2(Cc3ccccc3N3CCCC32)C(=O)N1c1ccc(Cl)cc1 (stereo not drawn) | – | – | – | ? | ? | –
C[C@H]1CN([C@@H](C)CO)C(=O)CCCn2nncc2CO[C@H]1CN(C)C(=O)Oc1ccc2ccccc2c1 | – | · | – | 16µM | 9.2µM | –
c1ccc2sc(C3(N4CCCC4)CCCCC3)cc2c1 | · | – | · | ? | 21µM | ·
CN1C(=O)NC(=O)[C@]2(Cc3ccccc3N3CCN(c4ccccc4)CC32)C1=O (stereo partly drawn) | – | – | – | ? | ? | –
C[C@@H]1CN([C@@H](C)CO)C(=O)CCCn2nncc2CO[C@@H]1CN(C)C(=O)Oc1ccc2ccccc2c1 | – | · | – | – | ? | –
Cc1ccsc1-c1nc(CSCC(=O)N2CCC3(CC2)OCCO3)c(C)o1 | – | – | – | 23µM | 16µM | –
Cc1cc(/C=C/c2cccc3sc(C)[n+](CCCCI)c23)ccc1N(CCCl)CCCl | – | · | ? | 2µM | 1.58µM | ·
C[C@@H]1CN([C@H](C)CO)C(=O)CCCn2nncc2CO[C@@H]1CN(C)C(=O)Oc1ccc2ccccc2c1 | – | · | – | – | 8.2µM | –
COC(=O)N1CCC2(CCN(CC(C)C)CC2)CC1 | · | · | · | – | – | ·
COc1ccccc1-n1c(-c2ccoc2)nc2ccccc2c1=O | – | – | – | 12µM | 18µM | –
CCOC(=O)C(NC(=O)CCl)(Nc1ccc(C(O)(C(=O)OCC)C(F)(F)F)cc1)C(F)(F)F (stereo not drawn) | – | – | – | ? | ? | -89.0
C/C=C(\C)C(=O)N[C@@H](c1ccccc1)[C@@H](O)C(=O)O[C@H]1C[C@@]2(O)[C@@H](OC(=O)c3ccccc3)C3[C@](C)(C(=O)[C@H](OC(C)=O)C(=C1C)C2(C)C)[C@@H](O)C[C@H]1OC[C@@]31OC(C)=O (stereo partly drawn) | – | – | – | 0.013µM | 0.0103µM | –
CCC(=O)O[C@H]1[C@@H](N2CCCCC2)C[C@H]2[C@@H]3CC[C@H]4C[C@H](OC(C)=O)[C@@H](N5CCCCC5)C[C@]4(C)[C@H]3CC[C@@]21C | · | · | · | 7.5µM | 6.68µM | ·
CN1Cc2cccnc2N(C)Cc2cc(Cl)ccc21 | – | – | ? | ? | – | –
COC(=O)[C@@]1(OC)C[C@@H]2O[C@@]1(C)n1c3ccccc3c3c4c(c5c6ccccc6n2c5c31)C(=O)N(C)C4 | · | –[21 µM] | · | · | · | ·
CCc1ccc(N2C(=O)NC(=O)/C(=C/c3cccn3CCOc3ccc(C(C)CC)cc3)C2=O)cc1 (stereo not drawn) | – | – | – | ? | 15µM | –
C1=C(c2c[nH]c3ccccc23)CCN(Cc2ccccc2)C1 | – | – | ? | 9.2µM | 4.6µM | –
O=C1NC(=O)C2(Cc3ccccc3N3CCCC32)C(=O)N1Cc1ccccc1 (stereo not drawn) | – | – | – | ? | 23µM | –
NCC(N)C(=O)c1ccccc1 (stereo not drawn) | · | – | · | – | – | ·
O=C1NC(=O)C2(Cc3c(nc4ccccn4c3=O)N3CCCCCC32)C(=O)N1Cc1ccccc1 (stereo not drawn) | – | – | – | 21µM | 23µM | –
NC(=O)c1cc(N2CC2)c([N+](=O)[O-])cc1[N+](=O)[O-] | – | – | – | 0.15µM | 0.037µM | –
Oc1cc(Cl)ccc1Oc1ccc(Cl)cc1Cl | – | – | 18µM | 7.7µM | 23µM | -70
CCCC(C)c1nnc(NC(=O)CCS(=O)(=O)c2ccccc2)s1 (stereo not drawn) | – | –[0.0935 µM] | ? | 7.31µM | 4.11µM | -95.7
SMILES | HepG2 viability | TDP1 block | TGFb inhibitor | TDP1 cell CPT | TDP1 cell noCPT | IL-1B inflam inh
N#Cc1ccc(NC(=O)CN2CCN(C(=O)c3cccs3)CC2)cc1Cl | – | – | – | ? | 16µM | –
Cc1ccc(S(=O)(=O)NC(=O)NC2CCCC2)cc1 | · | · | · | – | – | ·
O=C1NC(=O)[C@]2(Cc3ccccc3N3CCN(c4ccccc4)CC32)C(=O)N1Cc1ccccc1 (stereo partly drawn) | – | – | – | 21µM | 23µM | –
COC(C/C=C/C=C/CC/C=C\CC(C)/C=C\C(=C/C(=O)O)CC(=O)O)/C(C)=C\C=C(/C)C(=O)O (stereo not drawn) | · | – | · | –[4.12 µM] | –[4.12 µM] | ·
CC(=O)O[C@H]1C(=O)[C@@]2(C)C([C@H](OC(=O)c3ccccc3)[C@]3(O)C[C@H](OC(=O)[C@H](O)[C@@H](NC(=O)c4ccccc4)c4ccccc4)C(C)=C1C3(C)C)[C@]1(OC(C)=O)CO[C@@H]1C[C@@H]2OC(=O)[C@H](C)NC(=O)c1ccc(-c2c3ccc(=O)cc-3oc3cc(O)ccc23)c(C(=O)O)c1 (stereo partly drawn) | · | –[21 µM] | · | · | · | ·
C[C@@H](N)Cn1ccc2cc(F)c(Cl)cc21 | · | – | · | – | ? | ·
Nc1c(Br)cc2c3c(cccc13)-c1ccccc1-2 | 16µM | · | – | 8.2µM | 5.2µM | –
Cc1cccc(NC(=O)Cn2cc(C(=O)c3ccccc3)c3ccccc32)c1C | – | – | – | ? | ? | ·
O=c1c2ccccc2nc(-c2ccoc2)n1-c1ccccc1 | – | – | – | – | – | –
CCCN(CCC)CCc1c[nH]c2ccc(C(N)=O)cc12 | · | – | · | – | – | ·
Cc1cccc(-n2c(-c3ccco3)nc3ccccc3c2=O)c1C | – | – | – | 8.2µM | 16µM | –
CC(C)COP(=O)(c1ccc(N(C)C)cc1)C(O)c1ccc(Br)cc1 (stereo not drawn) | – | · | – | ? | – | –
COC(=O)[C@@H]1C[C@H](OC(C)=O)C(=O)[C@H]2[C@@]1(C)CC[C@H]1C(=O)O[C@H](c3ccoc3)C[C@]21C | · | – | · | · | · | ·
COc1ccc(CN2CCc3nc(N4CCN(c5ccc(F)cc5)CC4)ncc3C2)c(OC)c1OC | – | – | ? | 5.8µM | 4.6µM | ·
Oc1cc(Cl)ccc1Cl | · | – | · | · | · | ·

Screening results as filed in PubChem BioAssay.
